For 14 compounds, growth results are on record in PubChem BioAssay (NCI).

This is part of a sample that, as a whole, favours compounds with a hit. Of some 83,000 tested, about 20% had one in any assay.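 Values shown are percent growth following 48 h exposure of cells in 96-well plates to a single concentration of compound; below 10 was considered active.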 A number with no mark means an inactive call. The source made the active and inactive calls.

Holding throughout (assay): NCI-60 one-dose screen, 48 h (100 = growth as untreated, 0 = no growth, -100 = all killed)
The subject of assay [1] is SK-MEL-2 melanoma. The conditions noted are these: 10 µM unless noted.
Assay [2] concerns EKVX NSCLC. The settings on record: 10 µM unless noted.
For assay [3], the system named is SN12C renal. The settings on record: 10 µM unless noted.
Assay [4] relates to UO-31 renal. The conditions noted are these: 10 µM unless noted.
The subject of assay [5] is TK-10 renal. The conditions noted are these: 10 µM unless noted.
Assay [6] deals with ACHN renal. The conditions noted are these: 10 µM unless noted.
For assay [7], the system named is CAKI-1 renal. The conditions noted are these: 10 µM unless noted.
Assay [8] has as its system HL-60(TB) leukemia. The settings on record: 10 µM unless noted.
Assay [9] relates to CCRF-CEM leukemia. The conditions noted are these: 10 µM unless noted.
Assay [10] has as its system A498 renal. The settings on record: 10 µM.

With `O=C(Nc1ccc([N+](=O)[O-])cc1)C(Cl)(Cl)Cl`, the growth in assay [1] was 102%; in [2], 89.4%; in [3] it was 95.3%; in assay [4], 87.3%; in [5] it was 113%; in assay [6], 86.9%. The growth in assay [7] is 83.3%; in assay [8] it was 108%; in assay [9] it was 101%.
For `N#C[S-].[Au+].c1ccc(CN2[CH-]N(Cc3ccccc3)C(c3ccccc3)=C2c2ccccc2)cc1`, the growth in assay [1] is -1.84% (active); in assay [2], 12.6%; in assay [3], 6.67% (active); in assay [4], 4.03% (active); in [5], 17.6%; in assay [6], 2.08% (active). For the same compound, the growth in [10] was -37.3% (active); in assay [8], -44.1% (active).
For `CCn1cnc2c(Nc3cccc(Cl)c3)nc(N[C@@H]3CCCC[C@@H]3N)nc21`, the growth in assay [1] is -1.69% (active); in assay [2], 11.8%; in assay [3] it was 6.96% (active); in [4], -13.3% (active); in [5] it was 13.5%; in [6], 0.47% (active). Besides, the growth is 25.1% in [7], -51.6% (active) in assay [8] and 2.54% (active) in [9].
Turning to `COC(=O)CCc1c[nH]c2ccc(N(CCCl)CCCl)cc12`, the growth is 121% in assay [1]; 96.6% in assay [2]; 36.6% in [3]; 19.5% in assay [4]; 90% in assay [5]; 12.6% in assay [6]. For the same compound, the growth in assay [10] is 84.3%; in assay [8] it was 17.5%.
In the case of `CCC(C)(C)[C@H](NC(=O)[C@H]1CCCCN1C)C(=O)N(C)[C@H](C[C@@H](OC(C)=O)c1nc(C(=O)N[C@@H](Cc2ccccc2)C[C@H](C)C(=O)O)cs1)C(C)C`, the growth in [1] is 21.9%; in assay [2], 52.6%; in [3] it was 17.5%; in [4] it was 32.9%; in assay [5] it was 35.1%; in [6] it was 11.4%. The growth was 29% in assay [7], -8.72% (active) in [8] and 2.41% (active) in assay [9].
As to `CC(=O)O[C@H](C[C@H](C(C)C)N(C)C(=O)[C@@H](NC(=O)[C@H]1CCCCN1C)C(C)C)c1cccc(C(=O)N[C@@H](Cc2ccccc2)C[C@H](C)C(=O)O)n1`, the growth in assay [1] was 30.4%; in [2], 37.3%; in assay [3] it was 22%; in [4], 39.4%; in [5] it was 69%; in assay [6] it was 35.3%. The growth is -13.2% (active) in assay [10], -38.1% (active) in [8] and 5.5% (active) in [9].
For the compound `CCOC(=O)[C@@H](C)C[C@H](Cc1ccccc1)NC(=O)c1nc([C@@H](C[C@H](C(C)C)N(C)C(=O)[C@@H](NC(=O)[C@H]2CCCCN2C)C(C)C)OC(C)=O)sc1CCOCc1ccccc1`, the growth is -50.6% (active) in assay [1]; 10.8% in [2]; -58.9% (active) in assay [3]; -56.3% (active) in assay [4]; -6.54% (active) in assay [5]; -22% (active) in assay [6]. Also, the growth in [7] is -23.5% (active); in assay [8] it was -62.9% (active); in [9] it was 0.263% (active).
As for `COC(=O)[C@@H](C)C[C@H](Cc1ccc(F)cc1)NC(=O)c1csc([C@@H](C[C@H](C(C)C)N(C)C(=O)[C@@H](NC(=O)[C@H]2CCCCN2C)C(C)C)OC(C)=O)n1`, the growth in assay [1] is 37.7%; in assay [2], 48.7%; in assay [3], 26.6%; in assay [4], 47%; in assay [5] it was 50.2%; in assay [6], 22.1%. For the same compound, the growth is -3.94% (active) in assay [10], -37.5% (active) in [8] and 12.3% in [9].
As to `O=[N+]([O-])CC(O)C(Cl)(Cl)Cl` (centres undefined), the growth in [1] is 150%; in assay [2], 101%; in assay [3], 106%; in [4], 80.2%; in assay [5] it was 110%; in assay [6] it was 96.5%. For the same compound, the figures for the growth in assay [10], in assay [8] and in assay [9] were 87.3%, 83.7% and -21.1% (active), respectively.
`COc1ccc(NC([Se])=NC23CC4CC(CC(C4)C2)C3)cc1`: the growth in assay [1] is -8.11% (active); in assay [2], -14.3% (active); in assay [3], 4.39% (active); in [4] it was -27.3% (active); in assay [5], -40.9% (active); in assay [6] it was 0.201% (active). Also, the growth in assay [7] was -31% (active); in assay [8], -11.8% (active); in [9], 5.94% (active).
For the compound `CC[C@H](C)[C@H](NC(=O)[C@H]1CCCCN1C)C(=O)N(C)[C@H](CCc1nc(C(=O)N[C@@H](Cc2ccccc2)C[C@H](C)C(=O)OC)cs1)C(C)C`, the growth in assay [1] is 32.7%; in assay [2] it was 47.3%; in [3], 28.9%; in assay [4] it was 43.5%; in assay [5], 54.3%; in [6], 29.3%. Moreover, the growth was -2.22% (active) in [10], -21.2% (active) in [8] and 12.8% in assay [9].
Regarding `Cc1cc(N(CCCl)CCCl)ccc1C=Nc1cccnc1`, the growth in assay [1] is 101%; in assay [2], 104%; in [3] it was 57.2%; in [4] it was 70.3%; in assay [5] it was 56.1%; in assay [6], 48.3%. Further, the growth in [10] was -72.3% (active); in assay [8], 41.4%; in assay [9] it was 61.4%.
As to `O=C(Nc1ccncc1F)c1cn(CC2CC2)c2ccccc12`, the growth in assay [1] was 98.8%; in assay [2] it was 89.2%; in assay [3], 102%; in [4], 93.9%; in [5], 103%; in assay [6] it was 108%. Moreover, the values for the growth in assay [10], in assay [8] and in assay [9] were 91%, 100% and 102%, respectively.
With `Cc1cc(NC(=O)NCc2ccc(N3C(N)=NC(N)=NC3(C)C)cc2)ccc1S(=O)(=O)F`, the growth was 34.4% in assay [1]; 53.5% in assay [2]; 33.6% in [3]; 80.1% in assay [4]; 45.7% in assay [5]; 89.2% in assay [6]. The growth is 77.7% in assay [10], 24.7% in [8] and 55.4% in assay [9].
